Measured values reported in PubChem BioAssay (EPA / NIEHS).
Results filed as inconclusive are left out. Active and inactive are the calls of the source. The calls were made as follows: active = hit-call score of the fitted dose curve at least 0.9, where 1 is the maximum; inconclusive = response in the unintended direction; inactive = score below 0.9.

target: Peroxisome proliferator-activated receptor gamma (Homo sapiens) (UniProt P37231); assay: OT_PPARg_PPARgSRC1_0480: Odyssey Thera (OT) 8-hour Protein-Complementation Assay for Peroxisome Proliferator-activated Receptor Gamma / SRC-1 Co-activator (AID 2283387);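 also: nuclear to cytoplasmic split Venus YFP fluorescence ratio reporting PPARg SRC-1 interaction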
Experimental: OT_PPARg_PPARgSRC1_0480 is a cell-based assay that uses HEK293T, a human kidney cell line, with measurements taken at 8 hours after chemical dosing in a 384-well plate.OT_PPARg_PPARgSRC1_0480 is one of one assay component(s) measured or calculated from the OT_PPARg_PPARgSRC1_0480 assay. It is designed to make measurements of protein fragment complementation, a form of binding reporter, as detected with fluorescence intensity signals by Protein-fragment Complementation technology.Data from the assay component OT_PPARg_PPARgSRC1_0480 was analyzed into 1 assay endpoint. This assay endpoint, OT_PPARg_PPARgSRC1_0480, was analyzed in the positive analysis fitting direction relative to DMSO as the negative control and baseline of activity. Using a type of binding reporter, measures of receptor for gain-of-signal activity can be used to understand the binding at the pathway-level as they relate to the gene PPARG. Furthermore, this assay endpoint can be referred to as a primary readout, because the performed assay has only produced 1 assay endpoint. To generalize the intended target to other relatable targets, this assay endpoint is annotated to the nuclear receptor intended target family, where the subfamily is non-steroidal.
The OT PPARg/SRC-1 assay assessed receptor-chemical interactions using a rapidly maturing, intensely fluorescent mutant of YFP known as Venus, rationally dissected into two separate fragments. The fragments were obtained as follows: first, fragments coding for YFP1 and YFP2 (corresponding to amino acid residues 1-158 and 159-239 of the full length YFP, respectively) were generated by oligonucleotide synthesis (Blue Heron Biotechnology), and then PCR mutagenesis was used to generate the mutant fragments IFP1 and IFP2. Fusion constructs were transfected into HEK293T cells with a (Gly4Ser)2 linker between the PPARg/SRC-1 and YFP fragment genes to facilitate complementation when interacting proteins bring fragments into close proximity. The construct is transiently transfected in HEK293T cells 48 hours prior to treatment with test compounds. Cells are seeded into optical quality 384-well poly-D-lysine coated plates in MEM alpha medium (Invitrogen) supplemented with 10 percent FBS (Gemini Bio-Products) 1 percent penicillin and 1 percent streptomycin, and grown in 37C incubator equilibrated to 5 percent CO2. Cells are allowed to adhere for 24 hours prior to treatment with compounds of interest or controls for 8 hours. Cells are fixed in 4 percent formaldehyde and stained with Draq5 (BioStatus) to identify cells and subcellular compartment boundaries prior to signal detection. 8 Images per well were acquired on an Evotec Opera at 2 wavelengths (488 and 635nm), and the ratio of fluorescence in the nucleus relative to fluorescence in the cytoplasm (N/C Ratio) in the 488nm channel was calculated for a minimum of 350 cells per image.

Peroxisome proliferator-activated receptor gamma (Homo sapiens), sequence (P37231 whole entry, looked up, the tested form may be a part): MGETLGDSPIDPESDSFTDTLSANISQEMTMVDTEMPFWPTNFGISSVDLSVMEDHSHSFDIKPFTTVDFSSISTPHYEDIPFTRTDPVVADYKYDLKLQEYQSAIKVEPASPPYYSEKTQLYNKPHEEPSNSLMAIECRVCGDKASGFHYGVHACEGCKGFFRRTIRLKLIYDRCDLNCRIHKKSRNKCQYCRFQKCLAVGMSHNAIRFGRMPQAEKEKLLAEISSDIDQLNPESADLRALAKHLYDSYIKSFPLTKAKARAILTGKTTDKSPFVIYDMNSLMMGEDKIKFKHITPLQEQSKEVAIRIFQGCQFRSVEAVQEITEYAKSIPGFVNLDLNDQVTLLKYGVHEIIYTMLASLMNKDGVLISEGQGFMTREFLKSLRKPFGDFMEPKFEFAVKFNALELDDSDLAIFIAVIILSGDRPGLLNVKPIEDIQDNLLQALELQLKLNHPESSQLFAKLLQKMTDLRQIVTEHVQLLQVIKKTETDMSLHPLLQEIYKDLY

Compound	outcome
CCOP(O)OCC	inactive
O=CNC(N1CCN(C(NC=O)C(Cl)(Cl)Cl)CC1)C(Cl)(Cl)Cl (stereo not given)	inactive
[CH3][Sn]([CH3])([Cl])[Cl]	inactive
CCc1cccc(C)c1N(C(=O)CCl)[C@@H](C)COC	inactive
CC(C)(O)C#N	inactive
CCCCCCCCCCCCCCCC[N+](C)(C)C	inactive
CC[N+](=O)[O-]	inactive
Oc1cc(Cl)ccc1Cl	inactive
CC1CCCC1.[C-]#[O+].[C-]#[O+].[C-]#[O+].[Mn]	inactive
CCCC=NO	inactive
O=S(=O)(O)OOS(=O)(=O)O	inactive
Nc1ccc(Cl)c(Cl)c1	inactive
c1cc[n+]2c(c1)-c1cccc[n+]1CC2	inactive
CN(C)N	inactive
N#CCCCCC#N	inactive
C=CC(=O)OCC(CC)CCCC (stereo not given)	inactive
O=C(CCl)c1ccccc1	inactive
O=P(O)(Oc1ccccc1)Oc1ccccc1	inactive
COc1cc(OC)nc(Oc2cccc(Oc3nc(OC)cc(OC)n3)c2C(=O)O)n1	inactive
CCOC(=O)C1OC1(C)c1ccccc1 (stereo not given)	inactive

Compound	outcome
CCC(=O)c1ccc(Cl)cc1	inactive
CC(=O)C=Cc1ccccc1	inactive
Oc1ccc(Cl)cc1	inactive
CC(C)(Cl)Cl	inactive
CC(=O)c1cc2c(cc1C)C(C)(C)C(C)CC2(C)C (stereo not given)	inactive
CC(C)[C@@H](C(=O)O[C@@H](C#N)c1cccc(Oc2ccccc2)c1)c1ccc(Cl)cc1	inactive
Nc1ccccc1	inactive
C=CCN(CC=C)C(=O)C(Cl)Cl	inactive
Cc1cc(C)c(C2=C(OC(=O)CC(C)(C)C)C3(CCCC3)OC2=O)c(C)c1	inactive
O=C1Nc2ccc(Cl)cc2C(c2ccccc2)=NC1O (stereo not given)	inactive
CC(C)c1ccc(O)cc1	inactive
CCOP(=O)(OCC)Oc1ccc([N+](=O)[O-])cc1	inactive
O=C=Nc1ccccc1	inactive
CC(C)C#N	inactive
CC(Cc1ccc(C(C)(C)C)cc1)CN1C[C@@H](C)O[C@@H](C)C1 (stereo not given in full)	inactive
Cc1ccc(OP(=O)(Oc2ccc(C)cc2)Oc2ccc(C)cc2)cc1 (tested in a mixture with another compound)	inactive
CCOP(=O)(OCC)OCC	inactive
O=[N+]([O-])O	inactive
CC1(C)[C@H](C(=O)O[C@H](C#N)c2cccc(Oc3ccccc3)c2)[C@@H]1C=C(Br)Br	inactive
Nc1cc(Cl)cc(Cl)c1	inactive
